According to ChEMBL document CHEMBL3433997, “St. Jude Leishmania screening dataset” (2016):

Columns and labels:
Format in all cases: functional
[1] = biological target: Solute carrier family 2, facilitated glucose transporter member 1 (Homo sapiens) (UniProt P11166); experiment: ST_JUDE_LEISH: Cytotoxicity at 2uM final concentration against transgenic Leishmania Mexicana promastigotes LmGLUT1 that are glucose transport deficient and complemented with the human glucose transporter GLUT1. Activity is measured by DNA content using SYBR green in vitro
[2] = biological target: Hexose transporter 1 (Plasmodium falciparum) (UniProt O97467); experiment: ST_JUDE_LEISH: Cytotoxicity at 2uM final concentration against transgenic Leishmania Mexicana promastigotes LmPfHT that are glucose transport deficient and complemented with the Plasmodium falciparum hexose transporter. Activity is measured by DNA content using SYBR green in vitro
[3] = biological target: Glucose transporter (Leishmania mexicana) (UniProt O61059); experiment: ST_JUDE_LEISH: Cytotoxicity at 2uM final concentration against transgenic Leishmania Mexicana promastigotes LmGT2 that are glucose transport deficient and complemented with the L. Mexicana glucose transporter 2. Activity is measured by DNA content using SYBR green in vitro

Chain of Solute carrier family 2, facilitated glucose transporter member 1 (Homo sapiens) (P11166 whole entry): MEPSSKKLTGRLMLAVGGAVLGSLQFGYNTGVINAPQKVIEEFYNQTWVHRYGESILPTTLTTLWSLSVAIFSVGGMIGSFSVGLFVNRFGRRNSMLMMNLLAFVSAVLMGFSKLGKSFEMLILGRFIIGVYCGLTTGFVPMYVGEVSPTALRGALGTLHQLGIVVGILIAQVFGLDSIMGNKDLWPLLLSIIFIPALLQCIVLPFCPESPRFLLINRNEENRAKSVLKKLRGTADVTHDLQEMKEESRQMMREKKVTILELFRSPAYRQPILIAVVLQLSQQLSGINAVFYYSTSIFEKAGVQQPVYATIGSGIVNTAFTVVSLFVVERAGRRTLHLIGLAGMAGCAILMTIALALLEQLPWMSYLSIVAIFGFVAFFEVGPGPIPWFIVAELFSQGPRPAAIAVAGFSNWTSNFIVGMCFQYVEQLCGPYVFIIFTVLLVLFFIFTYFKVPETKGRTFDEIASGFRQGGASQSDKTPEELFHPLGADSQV

Row | SMILES | inhibition [1] [%] | inhibition [2] [%] | inhibition [3] [%]
1 | C=CC12CCN(CC1)C(C(O)c1ccnc3ccc(OC)cc13)C2 (stereo not drawn) | 0.26 | 0.03 | -0.85
2 | COc1cccc(CC(C)NCC(O)c2cccc(Cl)c2)c1 (stereo not drawn) | 0.74 | 2.67 | 1.92
3 | O=C(Cc1cc(=O)oc2cc(O)ccc12)NC1CCC(CN2CCC(c3c[nH]c4ccccc34)CC2)CC1 (stereo not drawn) | 2.39 | 2.2 | 2.14
4 | CC[C@H]1CN2CC[C@@H]1C[C@H]2[C@H](O)c1cc(N2CCOCC2)nc2ccc(OC)cc12 | -1.11 | -1.44 | -2.42
5 | COc1cccc(CCNC(C)Cc2ccc(OCCCCOc3ccccc3)cc2)c1 (stereo not drawn) | 95 | 96.3 | 101
6 | COc1ccc2[nH]cc(C3CC4CCC(C3)N4CCC3CCN(C(=O)/C=C/c4ccc(Cl)c(Cl)c4)CC3)c2c1 (stereo not drawn) | -0.2 | 1.01 | 0.71
